Activity remaining data for 40 compounds are collected here from PubChem BioAssay.

A number with no mark means an inactive call. How the calls were made is not given here. Positions of bridges follow the written chain, without caps; N, C: chain ends. Non-standard residues stand in square brackets, D forms with d. Residues, ends and D or L forms follow the SMILES beside them. *: point of attachment. Octanoyl(6-Me) = CCC(C)CCCCC(=O)*; Dab = NCC[CH](N)C(=O)O

This experiment has as its system Aerobactin synthetase IucA (Klebsiella pneumoniae hvKP1). Kind of experiment: IucA enzyme inhibition, primary screen, biochemical, Spectrum library (AID 1346200).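 Further: 100% = wells without compound and 0% = wells lacking enzyme.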 The note with it: malachite green pyrophosphate, A620, at 8 µM, active compounds read low.
As for `COC(=O)C1=C(C)NC(C)=C(C(=O)OCC(C)C)C1c1ccccc1[N+](=O)[O-]` (stereo not given), the activity remaining was 118%. As for `O=C(/C=C/C=C/c1ccc2c(c1)OCO2)N1CCCCC1`, the figure is 104%; as for `C=C1CC[C@@]2(OC1)O[C@H]1CC3C4CC=C5C[C@@H](O)C[C@@H](O)[C@]5(C)C4CC[C@]3(C)[C@H]1[C@@H]2C` (stereo not given in full), 113%; as for `CCCCC(=O)N(Cc1ccc(-c2ccccc2-c2nn[nH]n2)cc1)[C@H](C(=O)O)C(C)C`, 121%. On to `CCOC(=O)C1=C(O)C(=O)N(Cc2ccccc2)C1`, for which the activity remaining was 96.2%. For `CCC(C)C(=O)OC1[C@@H]2CC3=C4CC(=O)O[C@@H](c5ccoc5)[C@]4(C)CCC3C(C)(C2=O)[C@@H](CC(=O)OC)C1(C)C` (stereo not given in full) the value was 125%. As for `C[C@H](CCC(=O)O)[C@H]1CCC2C3C(=O)CC4CC(=O)CC[C@]4(C)C3CC(=O)[C@@]21C` (stereo not given in full), the activity remaining is 122%.

Regarding `C[C@@H]1CCC2[C@](C)(CO)[C@@H](O)CC[C@]2(C)[C@@]12CC[C@@](CO)(CCO)O2` (stereo not given in full), the activity remaining is 113%.

In the case of `COc1ccc(-c2c(O)c3c(OC)c4c(cc3oc2=O)OC(C)(C)CC4)cc1`, the activity remaining was 99.1%.

With `COc1cccc2c1CCC1=CC(=O)CC[C@@]12C`, the activity remaining is 111%. As for `COC1(C)CCC2OC2(C)CCC2C1CC2(C)C` (stereo not given), the figure is 113%; as for `CCOC(=O)[C@H](CCc1ccccc1)N[C@@H](C)C(=O)N1[C@H](C(=O)O)C[C@@H]2CCC[C@@H]21`, 103%. As for `CC1(C)CC2C1CC[C@]1(C)CCC3C(C(=O)O)CC(=O)O[C@@]32C1` (stereo not given in full), the figure is 92.5%; as for `O=C(O)C1=C[C@@H](O)[C@@H](O)[C@H](O)C1`, 86.3%; as for `O=C(O)c1cc(=O)c(O)c2c(O)c(O)ccc2c1`, 90.4%. As for `O=c1c(O)cc([C@H]2Oc3cc(O)cc(O)c3C[C@H]2O)cc2c([C@H]3Oc4cc(O)cc(O)c4C[C@@H]3O)cc(O)c(O)c12`, the figure is 104%; as for `CO/N=C(/C(=O)NC1C(=O)N2C(C(=O)O)=C(COC(N)=O)CSC12)c1ccco1` (stereo not given), 92.5%. Take `COC(=O)c1c(C)c2c(c(C)c1O)OC(=O)c1c(C)c(Cl)c(O)c(Cl)c1O2`: the activity remaining was 111%.

As for `Nc1ccc(C(=O)O)cc1`, the activity remaining is 124%. As for `CC1(C)CC2C1CCC1(C)OC2(C)CCC1O` (stereo not given), the figure is 120%; as for `Nc1ccc(S(=O)(=O)Nc2ccc(Cl)nn2)cc1`, 112%; as for `O=C1C(O)=C(O)C(=O)C(O)=C1O`, 125%. For `O=c1c(O)c(-c2ccccc2)oc2cc(O)ccc12` the value was 100%. `C#C[C@]1(O)CCC2C3CCC4=CC(=O)CC[C@@H]4C3CC[C@@]21CC` (stereo not given in full): the activity remaining is 123%. With `CO[C@@H]1[C@@H](OC(N)=O)[C@@H](O)[C@H](Oc2ccc3c(O)c(NC(=O)c4ccc(O)c(CC=C(C)C)c4)c(=O)oc3c2C)OC1(C)C`, the activity remaining was 129%. For `CN1C2CC(OC(=O)[C@H](CO)c3ccccc3)C[C@H]1[C@H]1OC21` (stereo not given in full) the value was 109%. As for `O=C1c2ccccc2C(=O)c2c1ccc(O)c2O`, the figure is 112%; as for `Cc1cc(O)c2c(c1O)C(=O)c1c(O)cc(C)c(O)c1C2=O`, 100%; as for `CCC(C)CCCCC(=O)NC(CCN)C(=O)NC(C(=O)NC(CCN)C(=O)NC1CCNC(=O)C(C(C)O)NC(=O)C(CCN)NC(=O)C(CCN)NC(=O)C(CC(C)C)NC(=O)C(Cc2ccccc2)NC(=O)C(CCN)NC1=O)C(C)O` (stereo not given) ({Octanoyl(6-Me)}-[Dab]T[Dab][Dab][Dab]FL[Dab][Dab]T; lactam 4-C; configuration not given here), 121%. As for `CC(=O)O[C@]1(C(C)=O)CCC2C3C[C@H](C)C4=CC(=O)CC[C@]4(C)C3CC[C@@]21C` (stereo not given in full), the figure is 95.7%. Take `O=C(O)CN1C(=O)c2cccc3cccc(c23)C1=O`: the activity remaining was 111%. For `COC(=O)N/N=C/c1c[n+]([O-])c2ccccc2[n+]1[O-]` the value was 109%. In the case of `S=c1nc[nH]c2nc[nH]c12`, the activity remaining was 120%. As for `C=C1c2cccc(O)c2C(O)=C2C(=O)[C@]3(O)C(O)=C(C(N)=O)C(=O)[C@@H](N(C)C)[C@@H]3[C@@H](O)[C@H]12`, the figure is 111%; as for `Nc1c(Br)cc(Br)cc1CNC1CCC(O)CC1` (stereo not given), 93.2%.

As to `CC(=O)N[C@@H](Cc1c[nH]c2ccccc12)C(=O)O`, the activity remaining is 110%.

`CC1(C)CC[C@]2(C(=O)O)CC[C@]3(C)C(=CCC4[C@@]5(C)CC[C@H](O)[C@@](C)(CO)C5CC[C@]43C)C2C1` (stereo not given in full): the activity remaining is 97.3%.

With `CC(=O)O[C@H]1C[C@@H](O)C(C)(C)C2C[C@@H](OC(C)=O)[C@]3(C)C(CC[C@@]4(C)[C@H](c5ccoc5)OC(=O)C5OC543)[C@]21C` (stereo not given in full), the activity remaining was 104%. Take `COc1cc(C/C=C/c2ccccc2)c(OC)cc1O`: the activity remaining is 113%. For `OCc1ccccc1O`, the activity remaining was 115%.
